Usually inhibition stands for the relative decrease from the control value, in per cent.

Among the data in PubChem BioAssay AID1778 (Sanford-Burnham Center for Chemical Genomics, 2009) are inhibition values, retold here.

The structures appear in SMILES notation. Several values for one entry are separate records, joined by “and”; a condition that tells them apart may be missing. Equal entries are not always repeated. Among all 290,000 compounds or so, about 260 (0.09%) were called active. This excerpt belongs to a sample that is enriched for actives. Results with a measured potency or affinity are listed apart. Unmarked numbers belong to inactive results. No stated cut-off is given here; in the data, active means inhibition above about 50%; inactive means the rest.

Sequence of Kappa-type opioid receptor (Homo sapiens) (P41145 whole entry, looked up): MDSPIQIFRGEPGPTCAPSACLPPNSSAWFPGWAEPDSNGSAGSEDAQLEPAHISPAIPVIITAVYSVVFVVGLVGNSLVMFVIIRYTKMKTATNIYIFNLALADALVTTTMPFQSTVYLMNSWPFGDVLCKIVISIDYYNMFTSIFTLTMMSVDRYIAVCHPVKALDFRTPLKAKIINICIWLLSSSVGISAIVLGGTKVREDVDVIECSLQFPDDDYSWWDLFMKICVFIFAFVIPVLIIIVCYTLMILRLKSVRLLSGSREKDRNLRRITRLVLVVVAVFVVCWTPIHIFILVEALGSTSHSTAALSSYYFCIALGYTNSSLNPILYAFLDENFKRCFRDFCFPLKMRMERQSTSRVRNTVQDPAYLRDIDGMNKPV

The experiment addresses Kappa-type opioid receptor (Homo sapiens) (UniProt P41145). The experiment is described as follows: kappa opioid receptor blockers – cell-based, luminescence, uHTS (AID 1778). Particulars: KOR beta-arrestin recruitment, antagonist mode, stronger effect = higher value; at 10 µM unless noted.
On to `Cn1c(=O)c(C(=O)NCc2ccccc2Cl)c(O)c2ccccc21`, for which the inhibition is -41.3% [at 20 µM].
With `Cc1cc(OCC(=O)Nc2ccc(S(=O)(=O)N3CCN(C)CC3)cc2)ccc1Cl` the figure was -13.3%.
The same measure for `CCCc1nc2oc3c(N4CCNCC4)ncnc3c2c2c1CCCC2`: 14.5%; for `COc1ccc(OC)c(-n2c(SCC(C)=O)nnc2-c2cccc(S(=O)(=O)N(C)C)c2)c1`: 21.3%; for `O=C(C1=C[C@H](c2ccccc2)C[C@H](OCc2ccc(CO)cc2)O1)N1CCN(Cc2ccc3c(c2)OCO3)CC1`: -13%.
With `O=C1C(=O)N(CCCn2ccnc2)C(c2ccc(Br)cc2)/C1=C(\O)c1ccc2c(c1)OCCO2` (centres undefined) the figure was -11.2%; with `Cc1ccc2oc(Nc3nc(C)c(C)c(C)n3)nc2c1`, 6.8%.
For the compound `Oc1ccc(N=Nc2ccc3c(c2)OCO3)c2ccccc12`, the inhibition was 85.1% (active).
The same measure for `CCOc1cccc(C(=O)N(Cc2cccc(F)c2)C2CCS(=O)(=O)C2)c1` (centres undefined): -33.2%; for `CC(C)(C)NC(=O)c1cc(NC(=O)c2cccs2)cc(NC(=O)c2cccs2)c1`: -34.4%.
The same measure for `CC(CCc1ccc(O)cc1)NCCC(c1ccccc1)c1ccccc1` (centres undefined): 42.6%; for `O=C1OC(c2cccs2)=N/C1=C\c1ccc(-c2cccc(Cl)c2)o1`: -15.5%.
With `CCN=c1scc(-c2ccc3c(c2)NC(=O)CO3)n1N=C1CCCC1` the figure was 15.3%; with `Cc1cccc(-n2c(SCc3ccc(C#N)cc3)nnc2-c2c[nH]c3ccccc23)c1`, 6.1%.
Regarding `Cc1nn(C)cc1S(=O)(=O)Nc1ccc(F)c(F)c1`, the inhibition was 9%.
Take `COc1cc(C(=O)N/N=C(\C)c2ccccn2)cc(OC)c1OC`: the inhibition was -6.4%.
With `Cc1ccccc1C(=O)NC1CC2CCCC(C1)N2Cc1ccccc1` (centres undefined) the figure was -8.6% [at 20 µM]; with `CCN(CC)CCCN=Cc1c(-c2ccccc2)[nH]n(-c2nc3ccccc3s2)c1=O`, 2.1%.
The same measure for `Cc1csc(SCC(=O)NC(=O)C2CCCCC2)n1`: -17.4%; for `COc1ccc(N2CCN(C(=S)NC(=O)c3cccs3)CC2)c([N+](=O)[O-])c1`: 4.6%.
Take `CCN(CC)C(=O)Sc1cccc2cccnc12`: the inhibition was 19.2%.
With `Cc1ccc(-c2nc(N/N=C/c3ccncc3)c3ccccc3n2)cc1` the figure was 2.4%; with `CCCCN(Cc1cc2cc(OC)ccc2[nH]c1=O)S(=O)(=O)c1ccc(C)cc1`, -44.3% [at 20 µM]; with `COc1cccc2sc(Nc3nc(-c4ccncc4)cs3)nc12`, -21.7%.
As to `CCOC(=O)N1CCN(C(=O)Nc2sc3nc4n(c(=O)c3c2C)CCC(C)CC4)CC1` (centres undefined), the inhibition was -7.4%.
The same measure for `O=C(Nc1nccs1)c1cc(Cl)ccc1[N+](=O)[O-]`: 8.6%; for `Cc1cccc(C(=O)c2ccccc2C(=O)O)c1`: 19.6%; for `O=C(Cc1cccs1)Nc1ccccc1C(=O)O`: 27.3%.
With `Cc1ccnc(NC(=O)CCC(=O)N(CC(=O)NC2CCCCC2)CC2CCCO2)c1` (centres undefined) the figure was 11%; with `Cc1cc(C)cc(NC(=O)CSc2nnc(-c3cc(C)[nH]n3)n2N)c1`, -17.6%.
With `COc1ccc(CNC(=O)c2ccc(CN3CCOCC3)cc2)cc1` the figure was -18.5%; with `COc1ccc(S(=O)(=O)N2CCN(C(=O)COc3ccc(C)c(C)c3)CC2)cc1OC`, -25.1%; with `Cc1cccc(N2CCN(S(=O)(=O)c3cccc4nonc34)CC2)c1C`, 3%.
On to `CC(=O)N(C1CC(C)C(C#N)(C#N)C1(C#N)C#N)N(C)C` (centres undefined), for which the inhibition is 17.9% [at 20 µM].
The same measure for `CCCC(=O)N(C1CC(C)C(C#N)(C#N)C1(C#N)C#N)N(C)C` (centres undefined): 85.4% (active).
The same measure for `O=C(O)CC1(CC(=O)Nc2ccc(C(F)(F)F)cc2)CCCC1`: -5.5%; for `C/C(=C\c1ccc(F)cc1)C(=O)c1c(C)cc(C)[nH]c1=O`: 5.1%; for `COc1ccc(Cn2c(=O)c3[nH]cnc3n(-c3ccccc3C)c2=O)cc1`: -13.7%.
The same measure for `c1cnc2c(c1)ccc1cccnc12`: -30.1% and 19.4%; for `Oc1ccc2ccccc2c1N=Nc1nccs1`: 109% (active).
On to `Cc1ccc(NC(=O)CC(C)CC(=O)NCc2ccccc2)cc1Cl` (centres undefined), for which the inhibition was -17.8%.
With `O=C(Cn1ncc2ccccc21)N1CCc2ccccc21` the figure was 1.2%; with `Cc1ccc2ccc3ccc(C)nc3c2n1`, -8.8% [at 20 µM].
The same measure for `C=CCn1c(O)c(N=NC(=S)Nc2cccc(C)c2)c2ccccc21`: 34%; for `CCCN1C2CCCC1CC(NC(=O)c1ccccc1OCC)C2` (centres undefined): 12%; for `O=C1CN(C(=O)COC(=O)CCNS(=O)(=O)c2ccc(Cl)cc2)c2ccccc2N1`: -18.1%.
Consider `CCOC(=O)C1(Cc2ccccc2)CCN(Cc2cc(OC)c3c(c2)OCO3)CC1`, for which the inhibition was -13.9% [at 20 µM].
The same measure for `Cc1ccc(SC[C@H](CC(C)C)N2CCN(C)CCC2=O)cc1`: 30.9%.
Consider `COc1ccc(CNC(=S)NCc2ccc(Cl)cc2)cc1OC`, for which the inhibition is -4.7%.
The same measure for `Cc1ccc(Nc2cc(C)nn2-c2nc(C)cc(C)n2)cc1`: 2%; for `CN(Cc1ccccc1)c1ccc(C(CC(N)=O)NC(=O)c2ccccc2)cc1[N+](=O)[O-]` (centres undefined): -1.2% [at 20 µM]; for `COc1cccc(N=Nc2ccc3ccccc3c2O)c1`: 1.7% [at 20 µM].
The same measure for `CCc1ccc(-n2c(=O)c3c(C)c(C(=O)N(C)C)sc3n(CC(=O)NCc3ccco3)c2=O)cc1`: -11.4%; for `CCC(=O)OCCNc1cc(SCCC(=O)OC)c2nonc2c1[N+](=O)[O-]`: 5.5%.
With `Cc1cccc(N=Nc2ccc(O)c3ncccc23)c1` the figure was 45.9%; with `C[C@H](NC(=O)c1ccccc1)C(=O)Nc1nc(-c2ccccn2)cs1`, -31%; with `CCOc1ccc(C(=O)NCC(=O)OCC(=O)N2CCCCC2)cc1`, -18.2%.
With `CC1=C/C(=N\NC(=S)NCCc2ccccc2)CC(C)(C)C1`, the inhibition was -16.1%.
In the case of `CCOC(=O)N1CCN(S(=O)(=O)c2ccc(C(=O)N(CCCN(C)C)c3nc4ccc(Cl)cc4s3)cc2)CC1`, the inhibition was -7.9%.
With `CCC(=O)N1CC2(CC(c3cccc(NC(=O)COc4ccc(Cl)cc4)c3)=NO2)C[C@@H]1C(N)=O` (some centres undefined) the figure was 8.3%; with `O=C1/C(=C/c2ccc(O)c(O)c2)SC(=S)N1Nc1ccccc1`, 35.5%; with `CN(CC(=O)Nc1ccc(F)c(F)c1F)C(=O)c1ccc(=O)[nH]c1`, 31.4%.
The same measure for `COc1ccc(NC(=O)/C(Cl)=C(/Cl)S(=O)(=O)Cc2ccccc2)cn1`: 58.9%; for `CC1CCN(C(=O)COc2ccc3ccccc3c2Br)CC1`: -12.2%; for `CCC(=O)Nc1ccc(NC(=O)c2cccc3ccccc23)cc1`: -36.8% [at 20 µM].
The same measure for `CCOc1ccccc1C(=O)NC1CC2CCCC(C1)N2Cc1ccccc1` (centres undefined): 5.8%; for `CC(C)CNS(=O)(=O)c1ccc(CCC(=O)N2CCC(C(N)=O)CC2)cc1`: -7.7%; for `COC(=O)C1=CN(C2CC2)C=C(C(=O)OC)C1c1ccc(C(F)(F)F)cc1`: -9.8% [at 20 µM].
As to `O=C(Nc1ccc(Oc2ccccc2)cc1)c1cnc2n(c1=O)CCS2`, the inhibition was 0.1%.
The same measure for `N=C1SCC(=O)N1c1ccccc1Cl`: 16.3%.
For the compound `CCOc1ccc(CCNS(=O)(=O)c2cnc[nH]2)cc1OCC`, the inhibition was -14.7%.
On to `Oc1ccc(/C=N/Nc2ccnc3cc(Cl)ccc23)c(O)c1`, for which the inhibition was 3.8%.
On to `O=C(NNc1nc2c(F)cc(F)cc2s1)c1ccccc1`, for which the inhibition is 30.3%.
With `O=C(COc1ccccc1)Nc1nnc(S(=O)(=O)N2CCCC2)s1` the figure was -9.4%; with `COc1ccc([N+](=O)[O-])cc1NC(=O)Cc1c(Cl)cccc1Cl`, 15.2%; with `Cc1[nH][nH]c(=O)c1C(c1c(C)[nH][nH]c1=O)c1cn(Cc2ccc(Cl)c(Cl)c2)c2ccccc12`, -8.7%.
With `COc1cc(/C=N/n2nnnc2N)ccc1OC(C)C` the figure was 26.9%; with `COc1ccc(/C=C/c2ccc3cccc(O)c3n2)cc1Br`, -9.3%.
The same measure for `CCC1CCCCN1C(=O)CSc1nc(N)cc(N)n1` (centres undefined): 0.8% [at 20 µM]; for `O=C(C1CC1)N1N=C(c2ccc(F)cc2)CC1(O)C(F)(F)F` (centres undefined): 26.6% [at 20 µM].
Consider `COc1ccc(NC(=O)C2CC(=O)N(c3ccccc3C)C2)c(OC)c1` (centres undefined), for which the inhibition is -5%.
With `CCn1c(SCC(=O)NC2CCCCC2)nnc1-c1ccco1` the figure was -10.6%; with `CCOc1ccc(C(=O)C(CCC(CN(C)C)C(=O)c2ccc(OCC)cc2)CN(C)C)cc1` (centres undefined), 15.2%; with `COc1cc(NS(=O)(=O)c2ccc(C)cc2)c2ncccc2c1`, 7.9%.
The same measure for `COc1ccc(NC(=S)NC(NC(=O)c2cccc3ccccc23)C(Cl)(Cl)Cl)c([N+](=O)[O-])c1` (centres undefined): -86.5%; for `O=C(CSc1nc2ccsc2c(=O)n1CC1CCC(C(=O)O)CC1)c1ccc(F)cc1` (centres undefined): 18.5%.
`COc1ccc(NC(=O)C(Cl)=C(Cl)Cl)cn1`: the inhibition is 8%.
With `CCOC(=O)C1CCN(C(=O)c2ccccc2CCc2ccccc2)CC1` the figure was 12.9%.
The same measure for `O=C(NCC1CCCO1)C(c1ccc(F)cc1)N(Cc1ccc2c(c1)OCO2)C(=O)c1ccc(CN2CCOCC2)o1` (centres undefined): -17.9% [at 20 µM].
`COc1ccc(CNC(=O)C2CCC(=O)N(CCCN3CCCC3=O)C2)c(OC)c1` (centres undefined): the inhibition was -21.5%.
In the case of `Cc1ccc(/C=C2\SC(=S)N(c3c(C)n(C)n(-c4ccccc4)c3=O)C2=O)cc1`, the inhibition is -2.4%.
For `NS(=O)(=O)c1ccc(CCNC(=O)CSc2nc3ccsc3c(=O)n2CCCCC(=O)O)cc1`, the inhibition is 3%.
The same measure for `S=c1sc2c(N3CCOCC3)ncnc2n1-c1ccccc1`: -30.9%.
With `Cn1cccc1CNC(=S)Nc1ccccc1Cl` the figure was 28.1%.
